Here are results for ten compounds from publication PMC5540273 (PLoS ONE, 2017).

What all share (conditions): concentration: 1 μM, replicates: in singlicate; n = 1
Experiment [1] relates to AAK1.
Experiment [2] concerns ABL1-nonphosphorylated.
Experiment [3] has as its system ABL1-phosphorylated.
Experiment [4] relates to ABL2.
The subject of experiment [5] is ACVR1B.
Experiment [6] relates to ACVR1.
Experiment [7] concerns ACVR2A.
Experiment [8] has as its system ACVR2B.
The test system of experiment [9] is ACVRL1.
For experiment [10], the system named is T1, ADCK3.
T1 construct: gene CABC1

In experiment [11] the test system is ADCK4.
Experiment [12] has as its system AKT1.
Experiment [13] has as its system AKT2.
The subject of experiment [14] is AKT3.
The subject of experiment [15] is ALK.
For experiment [16], the system named is T2, AMPK-alpha1.
T2 construct: gene PRKAA1

Experiment [17] deals with T3, AMPK-alpha2.
T3 construct: gene PRKAA2

In experiment [18] the test system is ANKK1.
Experiment [19] deals with T4, ARK5.
T4 construct: gene NUAK1

For experiment [20], the system named is T5, ASK1.
T5 construct: gene MAP3K5
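Note: KINOMEscan kinase panel screen.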

In the case of `CN(c1ccc(NC(=O)Nc2cc(C(F)(F)F)ccc2F)cc1)c1ccnc(Nc2ccc(S(N)(=O)=O)cc2)n1` [GW809893], the “%Inh” value in [1] stood at 9%; in experiment [2], 98.1%; in [3], 75%; in [4] it was 98.5%; in experiment [5], 1%; in experiment [6] it was 0%. Moreover, the “%Inh” value in experiment [7] is 0%; in experiment [8] it was 14%; in experiment [9], 4%; in experiment [10], 0%; in experiment [11], 7%; in experiment [12] it was 17%. In addition, the “%Inh” value in experiment [13] was determined as 11%; in [14], 9%; in experiment [15] it was 73%; in experiment [16], 27%; in [17] it was 19%; in [18], 78%. The “%Inh” value in [19] is 1%; in experiment [20] it was 0%.
With `CC(=O)Nc1nc2cnc(Nc3cc(NC(=O)c4cccc(C5(C#N)CC5)c4Cl)ccc3C)nc2s1`, the “%Inh” value in experiment [1] was found to be 23%; in experiment [2] it was 99%; in [3], 59%; in experiment [4], 70%; in experiment [5] it was 0%; in experiment [6], 0%. For the same compound, the “%Inh” value is reported as 0% in experiment [7]; 0% in experiment [8]; 0% in experiment [9]; 0% in experiment [10]; 0% in experiment [11]; 7% in experiment [12]. The “%Inh” value in experiment [13] amounted to 13%; in [14], 0%; in experiment [15] it was 0%; in experiment [16] it was 7%; in experiment [17], 21%; in experiment [18], 0%. For the same compound, the results for the “%Inh” value in [19] and in experiment [20] were 2% and 0%, respectively.
In the case of `COc1cc2c(cc1OCCN1CCNCC1)ncc1c3ccc(C#N)cc3[nH]c21`, the “%Inh” value in experiment [1] stood at 96.2%; in experiment [2], 68%; in experiment [3], 55%; in experiment [4], 8%; in experiment [5] it was 0%; in [6] it was 0%. Moreover, the “%Inh” value in [7] is 0%; in [8], 0%; in experiment [9], 0%; in experiment [10], 13%; in experiment [11], 5%; in experiment [12], 0%. Also, the “%Inh” value in experiment [13] is given as 0%; in experiment [14] it was 0%; in experiment [15], 26%; in [16] it was 15%; in experiment [17] it was 4%; in experiment [18], 37%. Besides, the entries for the “%Inh” value in experiment [19] and in experiment [20] were 22% and 0%, respectively.
`FC(F)(F)c1ccc(/C=C/c2cncnc2Nc2ccc3[nH]c(Cc4ccccc4)nc3c2)cc1` [GW709199]: the “%Inh” value in experiment [1] was 15%; in experiment [2] it was 35%; in experiment [3], 19%; in experiment [4], 4%; in experiment [5], 0%; in [6] it was 0%. In addition, the “%Inh” value in [7] is on record as 24%; in [8], 37%; in experiment [9], 0%; in experiment [10] it was 18%; in experiment [11] it was 0%; in [12], 0%. Also, the “%Inh” value in experiment [13] stood at 0%; in experiment [14], 0%; in experiment [15], 23%; in experiment [16] it was 0%; in [17] it was 3%; in experiment [18], 0%. For the same compound, the results for the “%Inh” value in experiment [19] and in experiment [20] were 6% and 0%, respectively.
Turning to `c1ccc(-c2n[nH]cc2Nc2ccnc3ccccc23)nc1` [GW694077], the “%Inh” value worked out at 82% in experiment [1]; 0% in experiment [2]; 0% in [3]; 0% in experiment [4]; 0% in experiment [5]; 30% in [6]. The “%Inh” value in experiment [7] came out at 0%; in experiment [8], 0%; in experiment [9] it was 0%; in [10] it was 3%; in experiment [11], 51%; in experiment [12], 0%. Besides, the “%Inh” value worked out at 2% in experiment [13]; 0% in experiment [14]; 21% in [15]; 0% in [16]; 0% in [17]; 75% in experiment [18]. In addition, the “%Inh” value in experiment [19] and in [20] was 0% in each case.
Turning to `O=C(O)C(F)(F)F.O=C(O)C(F)(F)F.O=c1[nH]ccc2nc(N[C@@H]3CCCNC3)nc(Nc3ccc(S(=O)(=O)N4CCOCC4)cc3)c12` [GSK2177277], the “%Inh” value came to 91.6% in experiment [1]; 47% in [2]; 84% in experiment [3]; 46% in experiment [4]; 2% in experiment [5]; 91.1% in experiment [6]. The “%Inh” value in [7] turned out to be 29%; in [8] it was 53%; in experiment [9], 9%; in [10], 0%; in experiment [11], 0%; in experiment [12] it was 0%. Moreover, the “%Inh” value amounted to 0% in experiment [13]; 0% in [14]; 97.4% in [15]; 97.6% in experiment [16]; 98.1% in [17]; 98.1% in experiment [18]. Also, the entries for the “%Inh” value in [19] and in experiment [20] were 100% and 0%, respectively.
With `Cl.Cl.NCC(C(=O)Nc1cc(Br)c(-c2ccnc3[nH]ccc23)s1)c1ccccc1` (centres unmarked) [GSK1269851], the “%Inh” value in experiment [1] was 78%; in experiment [2], 14%; in [3], 32%; in experiment [4], 35%; in experiment [5] it was 67%; in experiment [6] it was 47%. The “%Inh” value was found to be 0% in experiment [7]; 5% in [8]; 0% in experiment [9]; 65% in [10]; 95.7% in experiment [11]; 61% in experiment [12]. Also, the “%Inh” value in [13] amounted to 25%; in experiment [14], 66%; in experiment [15] it was 39%; in experiment [16] it was 0%; in experiment [17] it was 0%; in experiment [18], 0%. Moreover, the “%Inh” value in experiment [19] and in [20] was 0% in each case.
For `COc1cccc(NC(=O)NC2CCN(c3ccnc(Nc4cc(OC)c(OC)c(OC)c4)n3)C2)c1` (centres unmarked) [GSK1379763], the “%Inh” value is given as 74% in [1]; 0% in [2]; 0% in experiment [3]; 0% in experiment [4]; 0% in [5]; 0% in [6]. Besides, the “%Inh” value in experiment [7] came out at 89%; in experiment [8], 0%; in [9] it was 0%; in experiment [10], 0%; in [11] it was 59%; in experiment [12] it was 0%. The “%Inh” value in [13] is recorded as 7%; in experiment [14] it was 0%; in experiment [15], 45%; in experiment [16], 0%; in experiment [17], 0%; in experiment [18], 40%. For the same compound, the “%Inh” value in experiment [19] worked out at 18%; in experiment [20] it was 0%.
For the compound `Cl.Cl.NCC(NC(=O)c1cc(-c2ccccc2)c(-c2ccnc3[nH]ccc23)s1)c1ccccc1` (centres unmarked) [GSK1321561], the “%Inh” value worked out at 47% in experiment [1]; 89% in experiment [2]; 90% in experiment [3]; 87% in [4]; 0% in experiment [5]; 10% in [6]. In addition, the “%Inh” value in experiment [7] amounted to 4%; in [8] it was 18%; in [9], 0%; in experiment [10], 95.3%; in experiment [11], 89%; in [12], 57%. Moreover, the “%Inh” value in experiment [13] turned out to be 0%; in [14], 80%; in experiment [15] it was 27%; in experiment [16] it was 5%; in [17] it was 0%; in experiment [18], 0%. Also, the “%Inh” value in experiment [19] came to 16%; in [20], 0%.
With `CN1CCN(CCCNc2nccc(-c3c(-c4ccc(F)cc4)nn4cc(C(F)(F)F)ccc34)n2)CC1` [GW621581], the “%Inh” value was found to be 1% in experiment [1]; 0% in [2]; 0% in [3]; 9% in experiment [4]; 83% in experiment [5]; 40% in [6]. In addition, the “%Inh” value in [7] was 0%; in experiment [8], 0%; in experiment [9], 26%; in experiment [10], 70%; in [11], 97.1%; in [12] it was 0%. For the same compound, the “%Inh” value in experiment [13] is reported as 0%; in [14], 0%; in [15], 9%; in experiment [16], 0%; in [17] it was 19%; in experiment [18], 0%. Moreover, the “%Inh” value in experiment [19] was 21%; in experiment [20] it was 6%.
